Reference: PubChem BioAssay AID1159580 (chemical genetic matrix, 2015)
The campaign covered roughly 5,500 compounds. About 2,000 (36%) were called active. Inconclusive results (about 18%) are left out. Cut-off read from the data, not from the text of the source: active = normalized growth mostly below about 0.91 (no sharp cut-off); inconclusive = no clear call, values can overlap the other calls; inactive = mostly above about 0.92. The list shows a part of the results.

Test: chemical genetic growth profiling, strain panel (AID 1159580);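 note: tested at 20 µM; growth read once vehicle control cultures reached saturation at 30 °C; 1 = growth at the plate median or of vehicle wells; lower values mean less growth of the strain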
Settings: growth OD

SMILES: CCC(=O)O[C@H]1CCC2C3CCc4cc(O)ccc4C3CC[C@@]21C (some centres undefined)
- normalized growth (S. cerevisiae deletion strains, locus YJL187C, strain SWE1, active compounds read low): 0.995 (inactive)
- normalized growth (S. cerevisiae deletion strains, locus YJR043C, strain POL32, active compounds read low): 0.974 (inactive)
- normalized growth (S. cerevisiae deletion strains, locus YJR066W, strain TOR1, active compounds read low): 0.728 (active)
- normalized growth (S. cerevisiae deletion strains, locus YJR075W, strain HOC1, active compounds read low): 0.948 (inactive)
- normalized growth (S. cerevisiae deletion strains, locus YKL009W, strain mrt4, active compounds read low): 0.986 (inactive)
- normalized growth (S. cerevisiae deletion strains, locus YKL068W, active compounds read low): 1 (inactive)
- normalized growth (S. cerevisiae deletion strains, locus YKL085W, strain MDH1 (second series), active compounds read low): 0.936 (inactive)
- normalized growth (S. cerevisiae deletion strains, locus YKL085W, strain MDH1, active compounds read low): 0.936 (inactive)
- normalized growth (S. cerevisiae deletion strains, locus YKL160W, strain elf1, active compounds read low): 0.984 (inactive)
- normalized growth (S. cerevisiae deletion strains, locus YKL190W, strain CNB1, active compounds read low): 1 (inactive)
- normalized growth (S. cerevisiae deletion strains, locus YKR001C, strain vps1, active compounds read low): 0.927 (inactive)
- normalized growth (S. cerevisiae deletion strains, locus YKR026C, strain gcn3, active compounds read low): 0.971 (inactive)
- normalized growth (S. cerevisiae deletion strains, locus YKR091W, strain srl3, active compounds read low): 0.964 (inactive)
- normalized growth (S. cerevisiae deletion strains, locus YLL001W, strain dnm1, active compounds read low): 0.997 (inactive)
- normalized growth (S. cerevisiae deletion strains, locus YLL026W, active compounds read low): 1 (inactive)
- normalized growth (S. cerevisiae deletion strains, locus YLL041C, strain sdh2, active compounds read low): 1.01 (inactive)
- normalized growth (S. cerevisiae deletion strains, locus YLR027C, strain aat2, active compounds read low): 0.966 (inactive)
- normalized growth (S. cerevisiae deletion strains, locus YLR039C, strain RIC1, active compounds read low): 0.771 (inactive)
- normalized growth (S. cerevisiae deletion strains, locus YLR058C, strain SHM2, active compounds read low): 0.871 (active)
- normalized growth (S. cerevisiae deletion strains, locus YLR102C, strain apc9, active compounds read low): 1 (inactive)
- normalized growth (S. cerevisiae deletion strains, locus YLR113W, strain HOG1, active compounds read low): 0.287 (active)
- normalized growth (S. cerevisiae deletion strains, locus YLR221C, strain rsa3, active compounds read low): 0.967 (inactive)
- normalized growth (S. cerevisiae deletion strains, locus YLR258W, strain gsy2, active compounds read low): 1 (inactive)
- normalized growth (S. cerevisiae deletion strains, locus YLR262C, strain YPT6 (second series), active compounds read low): 0.676 (active)
- normalized growth (S. cerevisiae deletion strains, locus YLR262C, strain YPT6, active compounds read low): 0.797 (inactive)
- normalized growth (S. cerevisiae deletion strains, locus YLR268W, strain sec22, active compounds read low): 0.991 (inactive)
- normalized growth (S. cerevisiae deletion strains, locus YLR320W, strain mms22, active compounds read low): 0.969 (inactive)
- normalized growth (S. cerevisiae deletion strains, locus YLR330W, strain CHS5, active compounds read low): 0.984 (inactive)
- normalized growth (S. cerevisiae deletion strains, locus YLR342W, strain FKS1 (second series), active compounds read low): 0.785 (active)
- normalized growth (S. cerevisiae deletion strains, locus YLR342W, strain FKS1, active compounds read low): 0.972 (inactive)
- normalized growth (S. cerevisiae deletion strains, locus YLR357W, strain rsc2, active compounds read low): 0.954 (inactive)
- normalized growth (S. cerevisiae deletion strains, locus YLR370C, strain arc18, active compounds read low): 0.975 (inactive)
- normalized growth (S. cerevisiae deletion strains, locus YLR371W, strain rom2, active compounds read low): 1 (inactive)
- normalized growth (S. cerevisiae deletion strains, locus YLR384C, strain iki3, active compounds read low): 0.994 (inactive)
- normalized growth (S. cerevisiae deletion strains, locus YLR418C, strain cdc73, active compounds read low): 0.937 (inactive)
- normalized growth (S. cerevisiae deletion strains, locus YML016C, strain PPZ1, active compounds read low): 0.997 (inactive)
- normalized growth (S. cerevisiae deletion strains, locus YML032C, strain rad52, active compounds read low): 0.985 (inactive)
- normalized growth (S. cerevisiae deletion strains, locus YML120C, strain ndi1, active compounds read low): 0.881 (active)
- normalized growth (S. cerevisiae deletion strains, locus YML124C, strain tub3, active compounds read low): 1 (inactive)
- normalized growth (S. cerevisiae deletion strains, locus YMR058W, strain fet3, active compounds read low): 0.977 (inactive)
- normalized growth (S. cerevisiae deletion strains, locus YMR078C, strain ctf18, active compounds read low): 1.02 (inactive)
- normalized growth (S. cerevisiae deletion strains, locus YMR125W, strain sto1, active compounds read low): 0.982 (inactive)
- normalized growth (S. cerevisiae deletion strains, locus YMR129W, active compounds read low): 0.979 (inactive)
- normalized growth (S. cerevisiae deletion strains, locus YMR205C, strain PFK2, active compounds read low): 0.929 (inactive)
- normalized growth (S. cerevisiae deletion strains, locus YMR223W, strain ubp8, active compounds read low): 0.956 (inactive)
- normalized growth (S. cerevisiae deletion strains, locus YMR231W, strain pep5, active compounds read low): 1.01 (inactive)
- normalized growth (S. cerevisiae deletion strains, locus YMR307W, strain GAS1, active compounds read low): 0.766 (inactive)
- normalized growth (S. cerevisiae deletion strains, locus YNL067W, strain RPL9B, active compounds read low): 0.974 (inactive)
- normalized growth (S. cerevisiae deletion strains, locus YNL071W, strain lat1, active compounds read low): 0.969 (inactive)
- normalized growth (S. cerevisiae deletion strains, locus YNL183C, strain NPR1, active compounds read low): 0.755 (active)
- normalized growth (S. cerevisiae deletion strains, locus YNL209W, strain ssb2, active compounds read low): 0.984 (inactive)
- normalized growth (S. cerevisiae deletion strains, locus YNL233W, strain BNI4, active compounds read low): 0.784 (active)
- normalized growth (S. cerevisiae deletion strains, locus YNL248C, strain rpa49, active compounds read low): 0.991 (inactive)
- normalized growth (S. cerevisiae deletion strains, locus YNL250W, strain rad50, active compounds read low): 0.998 (inactive)
- normalized growth (S. cerevisiae deletion strains, locus YNL271C, strain bni1, active compounds read low): 1.01 (inactive)
- normalized growth (S. cerevisiae deletion strains, locus YNL298W, strain CLA4, active compounds read low): 0.999 (inactive)
- normalized growth (S. cerevisiae deletion strains, locus YNL307C, strain MCK1, active compounds read low): 0.935 (inactive)
- normalized growth (S. cerevisiae deletion strains, locus YNL322C, strain KRE1 (second series), active compounds read low): 0.977 (inactive)
- normalized growth (S. cerevisiae deletion strains, locus YNR049C, strain mso1, active compounds read low): 0.986 (inactive)
- normalized growth (S. cerevisiae deletion strains, locus YNR052C, strain pop2, active compounds read low): 1 (inactive)
- normalized growth (S. cerevisiae deletion strains, locus YOL006C, strain TOP1, active compounds read low): 0.958 (inactive)
- normalized growth (S. cerevisiae deletion strains, locus YOL012C, strain htz1): 1.25 (inactive)
- normalized growth (S. cerevisiae deletion strains, locus YOL147C, strain pex11, active compounds read low): 1 (inactive)
- normalized growth (S. cerevisiae deletion strains, locus YOR001W, strain rrp6, active compounds read low): 0.98 (inactive)
- normalized growth (S. cerevisiae deletion strains, locus YOR061W, strain CKA2, active compounds read low): 0.935 (inactive)
- normalized growth (S. cerevisiae deletion strains, locus YOR069W, strain VPS5, active compounds read low): 0.996 (inactive)
- normalized growth (S. cerevisiae deletion strains, locus YOR070C, strain gyp1, active compounds read low): 1 (inactive)
- normalized growth (S. cerevisiae deletion strains, locus YOR080W, strain dia2, active compounds read low): 0.979 (inactive)
- normalized growth (S. cerevisiae deletion strains, locus YOR083W, strain WHI5, active compounds read low): 0.976 (inactive)
- normalized growth (S. cerevisiae deletion strains, locus YOR106W, strain vam3, active compounds read low): 0.978 (inactive)
- normalized growth (S. cerevisiae deletion strains, locus YOR136W, strain idh2, active compounds read low): 1.02 (inactive)
- normalized growth (S. cerevisiae deletion strains, locus YOR144C, strain elg1, active compounds read low): 1.01 (inactive)
- normalized growth (S. cerevisiae deletion strains, locus YOR184W, strain ser1, active compounds read low): 0.96 (inactive)
- normalized growth (S. cerevisiae deletion strains, locus YOR231W, strain MKK1, active compounds read low): 0.483 (active)
- normalized growth (S. cerevisiae deletion strains, locus YOR265W, strain rbl2, active compounds read low): 0.994 (inactive)
- normalized growth (S. cerevisiae deletion strains, locus YOR270C, strain vph1, active compounds read low): 0.911 (inactive)
- normalized growth (S. cerevisiae deletion strains, locus YOR290C, strain snf2, active compounds read low): 0.939 (inactive)
- normalized growth (S. cerevisiae deletion strains, locus YOR316C, strain cot1, active compounds read low): 1.01 (inactive)
- normalized growth (S. cerevisiae deletion strains, locus YPL051W, strain arl3, active compounds read low): 1 (inactive)
- normalized growth (S. cerevisiae deletion strains, locus YPL078C, strain atp4, active compounds read low): 0.992 (inactive)
- normalized growth (S. cerevisiae deletion strains, locus YPL106C, strain sse1, active compounds read low): 0.839 (active)
- normalized growth (S. cerevisiae deletion strains, locus YPL240C, strain hsp82, active compounds read low): 1 (inactive)
- normalized growth (S. cerevisiae deletion strains, locus YPL256C, strain CLN2, active compounds read low): 0.643 (active)
- normalized growth (S. cerevisiae deletion strains, locus YPR119W, strain clb2, active compounds read low): 0.995 (inactive)
- normalized growth (S. cerevisiae deletion strains, locus YPR141C, strain kar3, active compounds read low): 1.02 (inactive)
- normalized growth (S. cerevisiae deletion strains, locus YPR163C, strain tif3, active compounds read low): 1.02 (inactive)
- normalized growth (S. cerevisiae deletion strains, locus YPR167C, strain met16, active compounds read low): 1.01 (inactive)
- normalized growth (S. cerevisiae deletion strains, strain wtn01, active compounds read low): 1 (inactive)
- normalized growth (S. cerevisiae strains, strain wild type, active compounds read low): 0.884 (active)
